Measurements published in PubChem BioAssay (NCATS).
Records with an inconclusive call do not appear. Where a call stands in place of a potency, no number is given. Active and inactive are the calls of the source. Calls come from the whole dose curve; as a rule, active = well fitted curve in the direction sought with a large enough effect; inconclusive = small, poorly fitted or top-dose-only effect, or another doubt; inactive = no such curve, though single readings can be large; an effect the other way counts as inactive or inconclusive.

Legend:
[1] = biological target: Aldehyde dehydrogenase, mitochondrial (Homo sapiens) (UniProt P05091); assay: qHTS for Inhibitors of the Aldehyde Dehydrogenase Family (ALDH2) Primary screen (AID 2061308); note: nearly all actives have a fitted effect of over 55% in size
[2] = biological target: Retinaldehyde dehydrogenase 3 (Homo sapiens) (UniProt P47895); assay: qHTS for Inhibitors of the Aldehyde Dehydrogenase Family (ALDH1A3) Primary screen (AID 2061315)

SMILES	Potency [1]	Potency [2]
Fc1cc(-c2nc(Nc3ccc(F)c(F)c3)c3ccccc3n2)ccn1	inactive	inactive
CCOC(=O)c1ccc(-c2ccc3ncnc(N(C)Cc4sccc4C)c3c2)o1	inactive	inactive
CCN1CCCC1Cn1c(-c2ccccc2)nc2c(NCCOC)nc(C)nc21 (configuration not stated)	inactive	inactive
CC(C)(C)OC(=O)N1CCC(C(=O)Nc2ccc([S+](=O)([O-])Nc3nccs3)cc2)CC1	inactive	inactive
COc1cccc(-c2csc3ncnc(Sc4nnnn4C)c23)c1	inactive	inactive
CCOc1ccc(CCNC(=O)c2ccc3[nH]ccc3c2)cc1OCC	inactive	inactive
Cc1c(P(=S)(c2ccccc2)c2ccccc2)[n+]2ccccc2n1CCc1ccccc1	inactive	inactive
COc1cc(O)c(C(CC(=O)N2CC(C)CC(C)C2)c2ccc3c(c2)OCCO3)c(OC)c1 (configuration not stated)	inactive	inactive
CC(C)(C)c1cc(O)c(CN)c(C(C)(C)C)c1	inactive	inactive
Cn1nnnc1Sc1ncnc2scc(-c3ccc4c(c3)OCO4)c12	inactive	inactive
Cc1ccc(S(=O)(=O)N2CCN(c3nc(C#N)nc4ccccc34)CC2)cc1	inactive	inactive
CCOc1ccc(CCNC(=O)c2cc3sccc3n2CCc2ccccc2)cc1OCC	inactive	inactive
CC(=O)Nc1sc2c(c1C#N)CCN(C(C)C)C2	inactive	inactive
Cc1noc(-c2sc3c(c2-c2nc4ccccc4s2)CCNC3)n1	inactive	inactive
FC(F)(F)c1ccccc1-c1nc(NCc2ccc(-c3cccnc3)cc2)c2[nH]cnc2n1	inactive	inactive
COC(=O)c1cc2c(s1)c1cnn(Cc3ccccc3F)c(=O)c1n2C	inactive	inactive
Cn1cnc(CCNc2ncnc3ccc(-c4ccc5c(c4)OCO5)cc23)c1	inactive	inactive
Cc1ccc(S(=O)(=O)Nc2ccccc2C(=O)Nc2ccc(-c3ccccc3)nc2)cc1	inactive	inactive
Cc1ccc(OCCn2c(CCNC(=O)/C=C/c3cccc(Br)c3)nc3ccccc32)cc1	inactive	inactive
C=C(C(=O)OC[C@H]1O[C@@H](OC(=O)/C=C/c2ccccc2)[C@H](O)[C@@H](O)[C@@H]1O)C(O)CO (some centres not stated)	inactive	inactive
N#CN1CCC(NS(=O)(=O)c2cccc(C(F)(F)F)c2)CC1	inactive	inactive
Cc1ccc(-c2csc(NC(=O)c3ccccc3NS(=O)(=O)c3ccc(C)cc3)n2)cc1	inactive	inactive

SMILES	Potency [1]	Potency [2]
Cc1ccccc1C(=O)N1CCc2cc(-c3nc(NC(=O)Cc4ccccc4)sc3C)ccc21	inactive	inactive
COc1cc(NC(=O)c2cnn3c(C)cc(C)nc23)cc(OC)c1OC	inactive	inactive
O=[S+]([O-])(c1ccc2c(c1)OCCO2)N1CCN([S+](=O)([O-])c2ccccc2Br)CC1	inactive	inactive
Cc1ccc(S(=O)(=O)Nc2ccccc2C(=O)Nc2nc(-c3ccc(Cl)cc3)cs2)cc1	inactive	inactive
O=C(c1ccc(F)c(F)c1Nc1ccc(I)cc1F)N1CC(O)(C2CCCCN2)C1 (configuration not stated)	inactive	inactive
S=P(c1ccccc1)(c1ccccc1)c1nc(CCCc2ccccc2)n2ccccc12	inactive	inactive
CC1(C)CCC(C)(C)c2cc([S+](=O)([O-])N3CCN([S+](=O)([O-])c4c(F)cccc4F)CC3)ccc21	inactive	inactive
Cc1cc(C)nc(NC(=S)N2CCN(c3nncs3)CC2)c1	inactive	inactive
Cc1ccc2nc(NC3=NC4(CCCC4)C4=C(CCCC4=O)N3)oc2c1	inactive	inactive
CCOc1ccc(CCNC(=O)c2cc3sccc3n2Cc2ccc(Cl)c(F)c2)cc1OCC	inactive	inactive
Cc1nc(CNc2ncnc3ccc(-c4ccc(CO)o4)cc23)cs1	inactive	inactive
O=[S+]([O-])(Nc1ccc(N2CCNCC2)cc1)c1ccc(NCc2cccc(Cl)c2O)cc1	inactive	inactive
Cc1cn2c(-c3cn[nH]c3)cnc2c(Nc2ccc(C(=O)N3CCNCC3)cc2F)n1	inactive	inactive
CCc1nn2c(=O)cc(N3C(C)CNCC3C)nc2s1 (configuration not stated)	inactive	inactive
Cc1cccc(-c2csc3ncnc(Sc4nnnn4C)c23)c1	inactive	inactive
CS(=O)(=O)c1ccc(C(=O)OCC#CCSc2nnc(-c3cccc4ccccc34)o2)cc1	inactive	inactive
COc1cccc(NC(=S)N2CCN(c3cc(Cl)cc(Cl)c3)CC2)n1	inactive	inactive
Cc1cc(C)nc(NC(=S)N2CCN(c3ccc(C(F)(F)F)cc3C(F)(F)F)CC2)c1	inactive	inactive
COc1ccc(-c2nc3ccc(Cl)cc3c(=O)n2Cc2ccccc2)cc1COc1ccc(NC(C)=O)cc1	inactive	inactive
CCN(CC)CCCCn1c(-c2ccccc2)nc2c(N(CCOC)CCOC)nc(C)nc21	inactive	inactive
COc1cc(-c2ccc3ncnc(NCCc4cnc[nH]4)c3c2)cc(OC)c1OC	inactive	inactive
O=C(Nc1ccc([S+](=O)([O-])Nc2nccs2)cc1)c1ncn[nH]1	inactive	inactive

SMILES	Potency [1]	Potency [2]
NC1(C(=O)NC(CCO)c2ccc(Cl)cc2)CCN(c2ncnc3[nH]ccc23)CC1 (configuration not stated)	inactive	inactive
COc1cc(O)c(C(CC(=O)N2CCCC(C)C2)c2ccc(OC)c(OC)c2)c(OC)c1 (configuration not stated)	inactive	inactive
O=C(Cn1nc(-c2ccc(C(F)(F)F)cc2)ccc1=O)NCCc1ccccc1	inactive	inactive
COc1ccc(C2c3c(ncn(Cc4ccccc4)c3=N)Oc3ccc4ccccc4c32)cc1OC (configuration not stated)	inactive	inactive
COc1cc(-c2no[n+]([O-])c2C#N)cc(OC)c1OC	inactive	inactive
O=S(=O)(c1ccc2c(c1)OCCO2)C1CCC(O)CC1 (configuration not stated)	inactive	inactive
Fc1cc(Cl)cc(-c2ccc(CNc3nc(-c4ccccc4C(F)(F)F)nc4ccccc34)cc2)c1	inactive	inactive
Cc1ccc(OCCn2c(CCNC(=O)c3ccccn3)nc3ccccc32)cc1	inactive	inactive
O=S(=O)(c1ccc2c(c1)OCCO2)N1CCN(S(=O)(=O)c2ccccn2)CC1	inactive	inactive
Nc1ncnc2c1C(c1ccccc1)c1c(ccc3ccccc13)O2 (configuration not stated)	inactive	inactive
CC(C)(C)c1ccc(-c2csc(N3CCC(C(N)=O)CC3)n2)cc1	inactive	inactive
O=C(OCC#CCSc1nnc(-c2cccc3ccccc23)o1)c1ccc(F)cc1F	inactive	inactive
O=S(=O)(NCc1ccccc1F)c1ccc(O)c2ncccc12	inactive	inactive
COc1c(Cl)cccc1NC(=O)c1c(NC(=O)Cc2ccccc2)sc2c1CCCC2	inactive	inactive
CCCc1c(C(C)C)nc(C(C)C)c([C@@H](C)O)c1-c1ccc(F)cc1O	inactive	inactive
COc1cc(OC)cc(-c2nnc3n2N=C(c2c(OC)cccc2OC)CS3)c1	inactive	inactive
CC(C)(C)c1cccc(NC(=O)Nc2nnc(-c3ccncc3)s2)c1	inactive	inactive
Nc1nc2c(ncn2C2OC3COP(=O)(O)OC3C2O)c(=O)[nH]1 (configuration not stated)	inactive	inactive
Cc1ccc(S(=O)(=O)Nc2ccc(C(=O)Nc3nc(-c4ccccc4)cs3)cc2Cl)cc1	inactive	inactive
O=C(OCC#CCSc1nnc(-c2cccc3ccccc23)o1)C1CCCC1	inactive	inactive
COC1CC(=O)C23C(=O)NC(CC(C)C)C2C(C)C(C)=CC3/C=C(\C)CCC1O (configuration not stated)	inactive	inactive
COc1cc(O)c(C(CC(=O)N2CC(C)CC(C)C2)c2ccc(O)cc2)c(OC)c1 (configuration not stated)	inactive	inactive

SMILES	Potency [1]	Potency [2]
O=C(c1ccc2c(c1)ncn2-c1ccccc1)N1CCCCC1	inactive	inactive
CN(C)[C@@H]1CCN(c2cccc(Nc3nn4c(=O)c5ccccc5nc4s3)c2)C1	inactive	inactive
CC(=O)Nc1sc2c(c1-c1ccc3c(c1)OCO3)CCNC2	inactive	inactive
COc1ccccc1NC(=O)c1ccc2ccccc2c1	inactive	inactive
Cc1ccccc1CSc1nc2ncc(Br)cc2[nH]1	inactive	inactive
O=C(Nc1ccc(-n2ccnc2)c(F)c1)Nc1nnc(-c2ccncc2)s1	inactive	inactive
CNc1oc(-c2cccc3ccccc23)nc1C(=O)OC	inactive	inactive
O=S(=O)(c1ccc2c(c1)OCCO2)N1CCN(S(=O)(=O)c2cc(F)c(F)cc2F)CC1	inactive	inactive
O=C(OCC#CCSc1nnc(-c2cccc3ccccc23)o1)C1CCC1	inactive	inactive
O=C(Nc1nc(-c2ccccc2)cs1)c1ccccc1-n1cnnn1	inactive	inactive
COc1ccc([C@H]2[C@H](c3ccccc3)C(=O)N2Cc2ccccc2)cc1COc1ccc(NC(C)=O)cc1	inactive	inactive
O=C(OCC#CCSc1nnc(-c2cccc3ccccc23)o1)c1cnc[nH]1	inactive	inactive
CCOC(=O)CCc1cc(F)c(S(=O)(=O)N2CCN(S(=O)(=O)c3ccc4c(c3)OCCO4)CC2)cc1F	inactive	inactive
Cc1nc(N2CCOCC2)c2nc(-c3ccccc3)n(CCCN(C)C)c2n1	inactive	inactive
COc1ccc(C(=O)O[C@H]2C=COC=C3C=C4C(=O)N(C)C(=S)C(=O)N4[C@@H]32)cc1Oc1cc(C=O)ccc1O	inactive	inactive
Cn1nnnc1Sc1ncnc2scc(-c3cccc(F)c3)c12	inactive	inactive
CC(C)COc1ccc(-c2ccc(=O)n(CC(=O)NCCc3ccccc3)n2)cc1	inactive	inactive
O=C(Nc1nnc(-c2ccco2)o1)c1ccc(Cl)cc1	inactive	inactive
CC(=O)N1CCN(S(=O)(=O)c2ccc3c(c2)CC(=O)N3)CC1	inactive	inactive
CC(=O)Nc1sc2c(c1-c1nc3ccccc3s1)CCN(C(=O)OC(C)(C)C)C2	inactive	inactive
